Hits are enriched below; roughly 2.9% of the tested compounds scored in any of these assays.
PAFAH2 inh: inhibitors of human PAFAH2. Q99487. recombinant PAFAH2, FP-rhodamine activity probe, fluorescence polarization. inhibition, % at 3.39 µM. 340,000 compounds, 0.99% hits. AID 492956;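 active = inhibition above the mean over all tested compounds plus 3 SD, cut at about 30% in these data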;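 note: inhibitors block probe labeling of enzyme so polarization drops; 0% = enzyme with DMSO and 100% = wells lacking PAFAH2 protein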
PAFAH1B3 FP inh: inhibitors of human PAFAH1B3; inhibition, % at 3.39 µM; AID 492972; Q15102; recombinant PAFAH1B3, FP-rhodamine probe, fluorescence polarization; 340,000 compounds, 0.28% hits;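 active = inhibition above the screen-wide average of all tested compounds plus 3 SD, cut at about 25% in these data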;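 note: 0% = enzyme with DMSO only and 100% = wells lacking PAFAH1B3 protein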
Target sequence (Q15102 whole entry, looked up): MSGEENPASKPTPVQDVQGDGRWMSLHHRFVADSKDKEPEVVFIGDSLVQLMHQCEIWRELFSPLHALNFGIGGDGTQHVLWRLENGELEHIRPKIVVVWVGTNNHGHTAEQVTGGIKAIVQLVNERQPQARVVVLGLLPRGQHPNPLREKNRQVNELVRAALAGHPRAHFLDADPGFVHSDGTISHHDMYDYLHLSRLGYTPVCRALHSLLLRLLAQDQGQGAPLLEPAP
ZTA counter: blocks Epstein-Barr virus ZTA, an EBNA-1 counter-screen; P03206; ZTA-DNA binding, fluorescence polarization; inhibition, % at 11 µM; 320,000 compounds, 0.15% hits; AID 2234; in the data active = inhibition above about 33%
Target sequence (P03206 whole entry, looked up): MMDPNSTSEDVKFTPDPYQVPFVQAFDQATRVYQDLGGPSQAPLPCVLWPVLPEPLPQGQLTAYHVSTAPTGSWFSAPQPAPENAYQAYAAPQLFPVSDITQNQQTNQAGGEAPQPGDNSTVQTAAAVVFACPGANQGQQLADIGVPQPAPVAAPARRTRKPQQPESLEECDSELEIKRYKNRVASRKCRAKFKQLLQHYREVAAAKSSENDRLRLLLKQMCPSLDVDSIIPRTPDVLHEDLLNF
rCAG RNA binder: molecules binding r(CAG) RNA repeats; r(CAG) RNA repeat, TO-PRO-1 dye displacement fluorescence; inhibition, % at 3 µM; 370,000 compounds, 1.3% hits; AID 651821;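 active = inhibition above the plate cutoff, the mean of all test compounds on that plate plus 3 SD, cut at about 35% in these data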;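 note: 0% = DMSO alone and 100% = 100 µM mitoxantrone as full dye displacement; higher means more dye released from RNA so lower well fluorescence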
PAFAH1B2 inh: PAFAH1B2 (human) inhibition | P68402 | recombinant PAFAH1B2, FP-rhodamine activity probe, fluorescence polarization | inhibition, % at 3.39 µM | 340,000 compounds, 1.2% hits;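 active = inhibition above the mean of all tested compounds plus 3 SD, cut at about 24% in these data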;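 note: 0% = enzyme with DMSO and 100% = wells lacking PAFAH1B2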
Target sequence (P68402 whole entry, looked up): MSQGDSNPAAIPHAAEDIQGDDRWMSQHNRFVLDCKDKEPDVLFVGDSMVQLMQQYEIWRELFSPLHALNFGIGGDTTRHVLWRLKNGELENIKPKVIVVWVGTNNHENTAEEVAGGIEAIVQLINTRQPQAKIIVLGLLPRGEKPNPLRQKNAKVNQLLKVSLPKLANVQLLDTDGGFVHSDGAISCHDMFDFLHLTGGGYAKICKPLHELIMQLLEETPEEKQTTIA
EBNA-1 inh: blocks EBNA-1 binding to DNA. inhibition, % at 14.8 µM. AID 1950. 300,000 compounds, 0.34% hits. EBNA-1 DNA binding, fluorescence polarization; in the data active = inhibition above about 28%
rCAG binder conf: r(CAG) RNA repeat binding, confirmation; AID 652065; TO-PRO-1 dye displacement fluorescence; shares compounds with rCAG RNA binder; 4,300 compounds, 70% hits; inhibition, % at 3 µM;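 active = inhibition above a per-plate cutoff, the mean inhibition of sample wells plus 3 SD, cut at about 35% in these data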;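 note: loss of TO-PRO-1 fluorescence as compound displaces dye from 1x1 AA loop RNA; 0% = DMSO only wells and 100% = 100 µM mitoxantrone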
dCAG dye counter: DNA CAG dye complex inhibition counter-screen; AID 652068; d(CAG) DNA oligo TO-PRO-1 dye displacement, fluorescence; inhibition, % at 3 µM; shares compounds with rCAG RNA binder; 4,300 compounds, 94% hits;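 active = inhibition above its plate's cutoff, the mean test-well inhibition plus 3 SD, cut at about 4.8% in these data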;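 note: 0% = DNA dye mix with DMSO and 100% = 100 µM mitoxantrone; hits displace the dye from DNA and so lower well fluorescence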
An asterisk follows results filed as active; . = not tested or not shown.

SMILES	PAFAH2 inh	PAFAH1B3 FP inh	ZTA counter	rCAG RNA binder	PAFAH1B2 inh	EBNA-1 inh	rCAG binder conf	dCAG dye counter
NC(c1csc(NC(=O)Nc2ccc(OC(F)(F)F)cc2)n1)C1CCCCC1 (stereo not drawn)	.	.	.	40.0*	.	.	25.4	4.0
COc1cc(/C=C2\SC(=O)N(CC(=O)Nc3cccc(C)c3)C2=O)ccc1OC(C)C(=O)O (stereo not drawn)	1.8	-2.2	18.0	53.7*	-0.2	-4.1	43.7*	14.0*
CCOC(=O)c1c(-c2ccc(C)cc2)csc1NC(=O)/C(C#N)=C/c1ccc(O)c(OC)c1	9.1	14.8	.	37.3*	1.6	.	73.8*	48.3*
CCOc1cc(CCNC(=O)c2cc(-c3ccccc3)c(N3CCOCC3)s2)ccc1OC	.	.	.	10.9	.	.	.	.
Cc1noc(NS(=O)(=O)c2ccc(NC(=O)c3ccccc3NS(=O)(=O)c3ccc(F)c(F)c3)cc2)c1C	0.3	12.7	.	75.8*	10.0	.	68.6*	30.0*
Cc1ccc2[nH]c(C(=O)N/N=C/c3ccccc3C(=O)O)c(-c3ccccc3)c2c1	2.6	-0.4	6.7	54.8*	7.0	-22.9	36.0*	9.0*
Cc1cccc(NC(=O)CN2C(=O)S/C(=C\c3cccn3-c3cccc(C(=O)O)c3)C2=O)c1	4.0	0.4	-2.6	83.7*	-2.6	5.6	80.7*	48.7*
CCCSc1nnc(N2C(=O)C(O)=C(C(=O)c3ccco3)C2c2ccccc2F)s1 (stereo not drawn)	18.1	5.3	6.5	47.6*	-1.2	3.6	41.4*	10.8*
COc1ccc(CNC(=O)COc2cc(O)c3c(c2)OC(C)(C)CC3=O)c(OC)c1	1.0	-3.5	14.4	-5.3	5.3	7.7	.	.
CCOc1ccc(-n2c(SCC(=O)Nc3ccc4c(c3)c3ccccc3n4CC)nnc2-c2cccnc2)cc1	.	.	.	15.1	.	.	.	.
COc1ccc(-c2csc(NC(=O)CSc3nc4ccccc4c(=O)[nH]3)n2)cc1	-18.2	-11.8	3.5	38.0*	-2.5	-3.7	57.2*	22.0*
COc1cc(C(=O)Nc2ccc(S(=O)(=O)Nc3cnc4ccccc4n3)cc2)cc(OC)c1OC	-6.4	3.5	16.5	40.1*	1.9	8.1	32.9	6.8*
Cc1cccc(C)c1NC(=O)COC(=O)C1C2CC3OC(=O)C1C3C2 (stereo not drawn)	15.6	4.8	-7.4	0.8	1.2	-6.2	.	.
O=C(NCC1CCN(C(=O)C(=O)c2cccs2)CC1)c1ccc2c(c1)CCO2	.	.	.	1.0	.	.	.	.
Cc1nc(S/C(=C/c2ccc(-c3ccc(Cl)cc3)o2)C(=O)O)n[nH]1	19.1	5.3	4.3	11.3	9.1	2.8	.	.
CCOCCCNC(=O)Cn1cnc2c(cnn2-c2ccc(C)c(C)c2)c1=O	2.7	7.7	7.8	-1.1	-2.9	-6.7	.	.
Cc1ccc(NS(=O)(=O)c2cccc(C(=O)NNC(=O)c3ccco3)c2)c(C)c1	5.5	-7.1	-6.5	6.0	1.7	-13.7	.	.
O=[N+]([O-])c1cc(Br)cc(C=Nc2ccc3c(c2)OCO3)c1O	17.8	6.5	7.9	57.8*	5.9	-6.1	40.5*	16.6*
CCOc1cc(C(=O)Nc2ccc(S(=O)(=O)Nc3cc(C)on3)cc2)cc(OCC)c1OCC	4.1	3.9	-0.1	41.5*	2.9	-1.8	34.5	8.4*
CC(=O)c1sc2nc(CSc3nnnn3-c3ccccc3)[nH]c(=O)c2c1C	21.9	11.7	1.2	38.9*	-6.0	9.9	49.4*	29.0*
Cc1ccc2[nH]c(C(=O)N/N=C/c3ccccc3O)c(C)c2c1	4.7	20.7	-4.6	12.0	10.1	-3.1	.	.
CCOC(=O)c1sc(NC(=O)c2ccccc2C(=O)O)c(C(=O)OCC)c1C	0.0	3.6	-8.2	44.9*	2.2	-14.0	35.0*	7.7*
COc1cc2cc(C#N)c(SCC(=O)Nc3cc(C)on3)nc2cc1OC	-1.8	-1.4	-0.5	4.2	-0.6	11.5	.	.
CCCCc1ccc(NC(=O)CSCc2cc(=O)[nH][nH]2)cc1	-4.2	-1.1	2.5	42.4*	8.6	4.7	14.6	4.5*
CCCCNC(=O)C1CCCN1C(=O)NCc1ccccc1OC (stereo not drawn)	.	.	.	-0.5	.	.	.	.
SMILES	PAFAH2 inh	PAFAH1B3 FP inh	ZTA counter	rCAG RNA binder	PAFAH1B2 inh	EBNA-1 inh	rCAG binder conf	dCAG dye counter
CC(=O)N(C)c1ccc(NC(=O)Cc2cccs2)cc1	-1.0	0.1	19.3	6.9	-3.3	0.4	.	.
COc1ccccc1N(Cc1ccccc1)S(=O)(=O)c1cccc(C(=O)O)c1	-2.5	8.1	2.6	29.1	7.1	9.0	.	.
COc1ccc(S[C@]2(C(=O)N3CCN(C(C)=O)CC3)CC(=O)N(C(=O)/C=C/c3ccccc3)[C@@H]2c2ccc(OC)cc2)cc1	.	.	.	16.1	.	.	.	.
COc1cc(NC(=O)c2ccc(CNc3c(N4CCOCC4)c(=O)c3=O)cc2)cc(OC)c1	3.1	-4.0	-4.2	4.1	-1.8	-2.7	.	.
COc1cccc(NC(=O)Nc2nnc(CC(=O)Nc3ccccc3)s2)c1	-22.1	-13.7	-7.0	42.7*	-15.0	-1.3	32.4	20.7*
Cc1ccc(NS(=O)(=O)c2ccc(C)c(C(=O)Nc3ccc(S(=O)(=O)Nc4onc(C)c4C)cc3)c2)cc1	5.8	5.3	.	64.1*	3.8	.	69.9*	34.7*
CCOC(=O)c1c(N2C(=O)Nc3ccccc3N2O)sc2c1CCCCC2	-0.8	3.5	-3.2	26.9	0.8	4.0	.	.
CCc1nnc(NS(=O)(=O)c2ccc(NC(=O)c3cccc(Br)c3)cc2)s1	-5.0	-2.9	-12.8	72.9*	-4.2	1.2	52.6*	19.5*
CCOc1ccc(Nc2ccc(N)c(S(=O)(=O)O)c2)cc1	23.5	13.6	.	55.4*	3.0	.	51.7*	18.2*
CCCC[C@@H]1C=C(C(=O)O)[C@H](c2ccc(C#N)cc2)N1S(=O)(=O)c1ccc(C)cc1	-4.9	6.5	.	52.6*	12.6	.	32.6	7.9*
O=C(O)c1ccccc1NC(=O)c1cc(-c2ccccc2)nc2ccccc12	11.4	5.2	22.6	56.4*	-1.1	17.5	61.9*	21.9*
C=CCNC(=S)N(C)[C@H]1C[C@H]2c3[nH]c4cccc(-c5cccc(F)c5)c4c3CCN2C(=O)[C@H]1[C@H](C)O	.	.	.	5.2	.	.	.	.
CCOc1ccc(NC(=O)c2ccc(CNc3c(N4CCCC4)c(=O)c3=O)cc2)cc1	0.7	2.4	9.7	-1.1	-1.4	1.4	.	.
CC(C)OC(=O)c1c(NC(=O)C2CC=CCC2C(=O)O)sc2c1CCCCC2 (stereo not drawn)	5.0	6.2	13.6	55.5*	15.5	20.8	67.8*	22.3*
COc1ccc(-c2csc(NC(=O)c3c(OC)cccc3OC)n2)cc1	-1.5	-0.8	-7.1	12.1	0.5	-6.2	.	.
Cc1ccc(S(=O)(=O)Nc2ccc(-c3nc4ccc(C)cc4s3)cc2)cc1	-1.7	-2.0	-17.5	35.1*	-6.9	-7.9	28.1	11.6*
NS(=O)(=O)c1ccc(Nc2nc(-c3ccc4ccccc4c3)cs2)cc1	-0.9	12.2	26.6	52.2*	0.4	3.1	36.3*	19.9*

Compound activity: PubChem BioAssay, The Scripps Research Institute Molecular Screening Center
